From PubChem
This is a sample that favours compounds with a hit; in the whole collection about 2.4% have one here.
Pol beta inh: qHTS Assay for Inhibitors of DNA Polymerase Beta; Potency, µM (series often up to 114 µM), for inactives: at the top dose activity change, negative = inhibition, actives largely listed as inhibitors; 1.3% of 340,000 active; AID 485314, 2010; P06746; Pol beta primer extension/strand displacement, fluorescence kinetic; also: % is scaled to controls: 0 for no effect and ±100 for the full control effect
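Pol beta (10 nM) was preincubated with compound for 15 min at room temperature. The reaction was then started with 50 nM substrate and read immediately and after a further 10 min at room temperature.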
Pol eta inh: qHTS for Inhibitors of Polymerase Eta; 1.2% of 390,000 active; recombinant Pol eta, fluorescent DNA replication assay; DNA polymerase eta (Homo sapiens), Q9Y253; Potency, µM (series often up to 114 µM), without a hit: top-dose activity change, negative = inhibition, actives largely listed as inhibitors; also: % is scaled to controls: 0 for no effect and ±100 for the full control effect
Target sequence (Q9Y253 whole entry, looked up): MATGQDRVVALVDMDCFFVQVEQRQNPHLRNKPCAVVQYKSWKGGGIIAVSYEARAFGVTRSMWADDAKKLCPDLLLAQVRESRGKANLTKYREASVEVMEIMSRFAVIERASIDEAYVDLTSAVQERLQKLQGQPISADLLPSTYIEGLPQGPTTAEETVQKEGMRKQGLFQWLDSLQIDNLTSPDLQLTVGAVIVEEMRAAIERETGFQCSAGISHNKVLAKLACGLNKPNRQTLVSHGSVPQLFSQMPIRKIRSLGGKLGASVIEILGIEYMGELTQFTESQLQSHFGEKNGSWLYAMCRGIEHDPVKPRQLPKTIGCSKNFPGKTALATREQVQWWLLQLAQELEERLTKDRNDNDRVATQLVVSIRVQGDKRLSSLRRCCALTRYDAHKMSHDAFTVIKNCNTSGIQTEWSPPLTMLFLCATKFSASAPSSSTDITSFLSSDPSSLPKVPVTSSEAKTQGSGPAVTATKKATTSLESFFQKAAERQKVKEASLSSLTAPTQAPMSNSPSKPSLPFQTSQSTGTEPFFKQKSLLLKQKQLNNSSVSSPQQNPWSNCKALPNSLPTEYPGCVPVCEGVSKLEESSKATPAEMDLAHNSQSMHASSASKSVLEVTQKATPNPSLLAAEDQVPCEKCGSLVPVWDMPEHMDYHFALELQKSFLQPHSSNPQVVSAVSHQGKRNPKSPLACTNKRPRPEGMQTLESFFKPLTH
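Pol eta at 10 nM preincubated with compounds 15 min at room temperature; reaction started with fluorescent substrate (50 nM final) and read kinetically at 0 and 10 min.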
APEX1 inh: qHTS Assay for Inhibitors of the Human Apurinic/apyrimidinic Endonuclease 1 (APE1). DNA repair nuclease/redox regulator APEX1 (Homo sapiens), P27695. recombinant APE1, TAMRA/BHQ-2 abasic DNA cleavage fluorescence. Potency, µM (doses to about 65.8 µM), without a hit: top-dose activity change, negative = inhibition, hits mostly inhibitors. 0.35% of 350,000 active;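 also: plate controls were vehicle for no effect and reference inhibitor for full effect; nearly all actives have a fitted effect of over 55% in size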
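Readout is kinetic fluorescence (ex 525, em 598 nm) from cleavage of 50 nM TAMRA/BHQ-2 THF abasic duplex by 0.75 nM APE1, compound added 15 min beforehand at RT.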
POLK inh: qHTS for Inhibitors of Polymerase Kappa; DNA polymerase kappa (Homo sapiens), Q9UBT6; purified Pol kappa, fluorescent DNA synthesis assay, 10 min; Potency, µM (top dose mostly 107 µM), for the others: at the top dose activity, negative = inhibition, most hits filed as inhibitors; 0.53% of 400,000 active; also: % is scaled to controls: 0 for no effect and ±100 for the full control effect
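Inhibition of 10 nM Pol kappa is measured by a fluorescent read-out at 0 and 10 min following addition of 50 nM substrate (final), with a 15-min room-temperature compound preincubation.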
GLS inhibitor: qHTS for Inhibitors of Glutaminase (GLS); Glutaminase kidney isoform, mitochondrial (Homo sapiens), O94925; GLS enzymatic activity, qHTS titration; Potency, µM (titrated, usually from 45.5 µM), without a hit: top-dose activity change, negative = inhibition, usual class: inhibitors; 0.21% of 410,000 active; also: % is scaled to controls: 0 for no effect and ±100 for the full control effect
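Human kidney-isoform GLS in 45 mM KH2PO4 pH 8.2, 0.02% Tween-20, with compound, started with 1mM L-Glutamine (added stock). Glutamate oxidase/HRP/Amplex red coupled fluorescence read at start and after 30 min at RT.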
Pol iota inh: qHTS for Inhibitors of Polymerase Iota; AID 588590, 2011; 1% of 390,000 active; Pol iota fluorescent replication assay, 10 min; Potency, µM (top dose mostly 115 µM), without a hit: top-dose activity, negative = inhibition, most hits filed as inhibitors; DNA polymerase iota (Homo sapiens), Q9UNA4
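Pol iota at 10 nM preincubated 15 min with compounds at room temperature; reaction started with fluorescent substrate, 50 nM final. Fluorescence read kinetically at 0 and 10 min; buffer-only wells as negative control.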
* = called active by the depositor. Calls follow the shape of the dose curve; as a rule, active = well fitted curve in the direction sought with a large enough effect; inconclusive = small, poorly fitted or top-dose-only effect, or another doubt; inactive = no such curve, though single readings can be large; an effect the other way counts as inactive or inconclusive. Potency is read from the fitted curve at half-maximal effect.

How did Cn1nnc2cc(C(=O)NCc3ccc4c(c3)OCO4)ccc21 do in these assays?
Pol beta inh: inconclusive; Pol eta inh: -16.7%; APEX1 inh: -1.4%; POLK inh: -8.4%; GLS inhibitor: -8.8%; Pol iota inh: 2.6%

How did CCOC(=O)C1=C(O)/C(=C\c2cccs2)N=C1C do in these assays?
Pol beta inh: 11.2%; Pol eta inh: -15.7%; APEX1 inh: -2.3%; POLK inh: -1.0%; GLS inhibitor: 2.8%; Pol iota inh: -9.5%

How did CC1(Oc2cccc(C#N)c2)CCN(Cc2ccc(-c3ccccn3)cc2)C1 (stereo unspecified) do in these assays?
GLS inhibitor: 12.9%

How did CS(=O)(=O)c1ccc(C(=O)OCC(=O)Nc2cccnc2Cl)cc1[N+](=O)[O-] do in these assays?
Pol eta inh: 89.1µM*; APEX1 inh: 38.2%; POLK inh: 8.7%; GLS inhibitor: 2.1%; Pol iota inh: inconclusive

Results for Cc1cc(C)c2cccnc2c1O ?
POLK inh: -13.6%; Pol iota inh: -2.2%

What do the screens show for `COc1cccc(OC)c1-c1nn2c(-c3cc(-c4ccccc4)n[nH]3)nnc2s1`?
Pol beta inh: inconclusive; Pol eta inh: 6.31µM*; APEX1 inh: inconclusive; POLK inh: 28.2µM*; GLS inhibitor: -13.3%; Pol iota inh: 28.2µM*

Results for CCc1c(O)cc(=O)n(-c2ccccc2)c1-c1ccccc1 ?
Pol beta inh: 22.4µM*; Pol eta inh: 31.6µM*; APEX1 inh: -3.0%; POLK inh: -16.3%; GLS inhibitor: -3.8%; Pol iota inh: inconclusive

How did CCCN(CCC)c1nc(N)c(C#N)c(CC#N)c1C#N do in these assays?
Pol beta inh: 8.4%; Pol eta inh: inconclusive; APEX1 inh: -6.1%; POLK inh: -22.0%; GLS inhibitor: 3.5%; Pol iota inh: 10.8%

What do the screens show for `C/C=C/C=C\C(=O)Nc1cccc(C2=NOC3(C2)C[C@H](C(N)=O)N(C(=O)CC#N)C3)c1` (stereo partly specified)?
Pol beta inh: 50.1µM*; Pol eta inh: 44.7µM*; APEX1 inh: 11.1%; POLK inh: 79.4µM*; GLS inhibitor: -23.0%; Pol iota inh: 14.1µM*

What do the screens show for `O=C(NC(=S)Nc1ccc(NC(=O)c2cccs2)cc1)c1cc2ccccc2o1`?
Pol beta inh: 12.6µM*; Pol eta inh: inconclusive; APEX1 inh: -6.5%; POLK inh: -15.1%; GLS inhibitor: 5.0%; Pol iota inh: 2.7%

Results for O=C(OCC(=O)N1CCCC1)c1ccccc1OCc1ccccc1 ?
Pol beta inh: 4.9%; Pol eta inh: inconclusive; APEX1 inh: -3.6%; POLK inh: -9.5%; GLS inhibitor: -6.3%; Pol iota inh: 2.0%

Results for O=C(COC(=O)c1cc(-c2cccc3ccccc23)nc2ccccc12)NC1CCS(=O)(=O)C1 (stereo unspecified) ?
Pol beta inh: 50.1µM*; Pol eta inh: -24.6%; APEX1 inh: -0.3%; POLK inh: -11.1%; GLS inhibitor: -5.7%; Pol iota inh: inconclusive

What do the screens show for `COc1cc(/C=C2\SC(=S)N(C(C(=O)O)c3ccccc3)C2=O)cc(OC)c1OC` (stereo unspecified)?
Pol beta inh: -0.4%; Pol eta inh: 12.4%; APEX1 inh: -3.1%; POLK inh: -5.6%; GLS inhibitor: -8.5%; Pol iota inh: inconclusive

How did O=C(COC(=O)c1cc(=O)[nH]c2ccccc12)NCc1cccs1 do in these assays?
Pol beta inh: 5.4%; Pol eta inh: -16.1%; APEX1 inh: 0.5%; POLK inh: -1.6%; GLS inhibitor: -1.4%; Pol iota inh: -14.3%

What do the screens show for `COc1cccc(NC(=O)c2c(C(=O)Nc3ccccc3)sc3nc(C)cc(=O)n23)c1`?
Pol beta inh: 30.6%; Pol eta inh: 6.8%; POLK inh: 14.4%; GLS inhibitor: 4.2%; Pol iota inh: -3.1%

What do the screens show for `COc1cc(NC(=O)CSc2nnc3c(n2)[nH]c2ccc(OC)cc23)cc(OC)c1`?
POLK inh: -2.9%; Pol iota inh: 8.3%

Results for Cc1ccc(N2CC(C(=O)Nc3ccc(S(=O)(=O)NCC4CCCO4)cc3)CC2=O)cc1 (stereo unspecified) ?
Pol beta inh: 56.2µM*; Pol eta inh: -11.2%; APEX1 inh: 32.6%; POLK inh: -5.9%; GLS inhibitor: -0.4%; Pol iota inh: inconclusive

What do the screens show for `Cc1ccc(NC(=S)NC(=O)/C=C/c2ccco2)c(O)c1`?
Pol beta inh: 17.8µM*; Pol eta inh: inconclusive; APEX1 inh: inconclusive; POLK inh: inconclusive; GLS inhibitor: 8.5%; Pol iota inh: inconclusive

How did Cc1ccc(/C=C2/SC(=S)N(C3CCCCC3)C2=O)o1 do in these assays?
Pol beta inh: -17.6%; Pol eta inh: -14.6%; APEX1 inh: 77.7%; POLK inh: -1.6%; GLS inhibitor: -5.4%; Pol iota inh: 35.7%

Results for Cc1ccc(CNC(=O)c2cc3c(=O)n(Cc4ccco4)ccc3nc2C)cc1 ?
Pol beta inh: -0.1%; Pol eta inh: -10.8%; POLK inh: 0.0%; GLS inhibitor: 1.1%; Pol iota inh: inconclusive

Results for O=C(CSc1nc2ccccc2s1)NC(=O)NCc1ccco1 ?
Pol beta inh: 22.4µM*; Pol eta inh: -7.1%; APEX1 inh: -3.6%; POLK inh: -24.6%; GLS inhibitor: 2.8%; Pol iota inh: -13.3%

Results for CCOc1ccc(NC(=O)c2ccc(NC(=O)c3ccc(NC(N)=O)cc3)cc2)cc1 ?
Pol eta inh: inconclusive; APEX1 inh: 13.4µM*; POLK inh: -2.4%; GLS inhibitor: 7.2%; Pol iota inh: inconclusive

Results for c1ccc(CN(Cc2ccco2)C(c2ccncc2)c2nnnn2C2CCCC2)cc1 (stereo unspecified) ?
Pol beta inh: 16.2%; Pol eta inh: 44.7µM*; APEX1 inh: -0.6%; POLK inh: inconclusive; GLS inhibitor: inconclusive; Pol iota inh: inconclusive

Results for O=C(c1ccccc1)N1CCCc2ccccc21 ?
Pol beta inh: 10.0%; Pol eta inh: -9.5%; APEX1 inh: -1.3%; POLK inh: -16.8%; GLS inhibitor: -2.2%; Pol iota inh: 30.8%

What do the screens show for `O=C(O)CN(CC(=O)O)CC1=CC2C(=CC1=O)Oc1cc(O)c(CN(CC(=O)O)CC(=O)O)cc1C21OC(=O)c2ccccc21` (stereo unspecified)?
APEX1 inh: 12.6µM*
